# Laboratory results as given in PubChem BioAssay (EPA / NIEHS).
# Where “and” joins values, the source holds several entries; their conditions need not be identical. Equal values may be shown once. Records with an inconclusive call do not appear. Calls of active or inactive are those of the source. Rule for the calls, unless noted: active = hit-call score of the fitted dose curve at least 0.9, where 1 is the maximum; inconclusive = response in the unintended direction; inactive = score below 0.9.
# Legend:
# [1] = target: human RAR-related Orphan Receptor gamma (RORg), RORC (gene 6097) (UniProt P51449); test: ATG_RORg_TRANS: Attagene TRANS-FACTORIAL HepG2 Assay for human RAR-related Orphan Receptor gamma (RORg) (AID 2283011)
# human RAR-related Orphan Receptor gamma (RORg), RORC (gene 6097), sequence (P51449 whole entry, looked up, the tested form may be a part): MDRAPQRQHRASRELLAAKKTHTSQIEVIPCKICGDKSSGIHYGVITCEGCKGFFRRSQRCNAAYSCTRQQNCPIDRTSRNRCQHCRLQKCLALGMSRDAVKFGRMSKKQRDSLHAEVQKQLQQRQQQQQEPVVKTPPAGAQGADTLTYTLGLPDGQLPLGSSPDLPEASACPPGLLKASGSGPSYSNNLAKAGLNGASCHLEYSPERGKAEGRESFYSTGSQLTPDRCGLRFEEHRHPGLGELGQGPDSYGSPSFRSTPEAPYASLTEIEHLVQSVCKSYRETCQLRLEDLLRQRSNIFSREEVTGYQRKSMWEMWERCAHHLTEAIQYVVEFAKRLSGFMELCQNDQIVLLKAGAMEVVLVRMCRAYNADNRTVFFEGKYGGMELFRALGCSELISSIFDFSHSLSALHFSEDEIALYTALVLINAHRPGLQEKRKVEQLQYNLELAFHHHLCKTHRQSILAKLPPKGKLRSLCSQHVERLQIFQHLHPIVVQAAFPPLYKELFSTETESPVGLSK
# Summary of the method: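 First, HepG2 liver cells were transfected with GAL4-UAS-driven reporter constructs and the RORg-Gal4 fusion. Next, they were treated with chemical for 24 h. Finally, reporter mRNA was quantified by RT-PCR and capillary electrophoresis, with upward activity fitted against DMSO.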
# [2] = target: human Thyroid Receptor alpha (THRa1), THRA (gene 7067) (UniProt P10827); test: ATG_THRa1_TRANS: Attagene TRANS-FACTORIAL HepG2 Assay for human Thyroid Receptor alpha (THRa1) (AID 2283014)
# human Thyroid Receptor alpha (THRa1), THRA (gene 7067), sequence (P10827 whole entry, looked up, the tested form may be a part): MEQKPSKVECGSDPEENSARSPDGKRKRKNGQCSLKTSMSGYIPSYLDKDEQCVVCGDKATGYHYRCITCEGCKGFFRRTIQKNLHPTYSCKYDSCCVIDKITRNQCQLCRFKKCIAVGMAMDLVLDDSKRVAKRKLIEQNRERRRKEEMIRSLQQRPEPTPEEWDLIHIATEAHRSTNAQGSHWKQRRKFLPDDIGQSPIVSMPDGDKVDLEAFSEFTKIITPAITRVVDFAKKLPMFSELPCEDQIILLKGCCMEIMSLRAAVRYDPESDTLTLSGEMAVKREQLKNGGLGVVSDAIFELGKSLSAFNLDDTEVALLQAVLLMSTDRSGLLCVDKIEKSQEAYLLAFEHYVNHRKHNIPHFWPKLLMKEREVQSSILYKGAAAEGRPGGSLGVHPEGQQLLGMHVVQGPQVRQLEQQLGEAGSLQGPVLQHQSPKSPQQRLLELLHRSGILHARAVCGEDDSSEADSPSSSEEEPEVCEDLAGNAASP
# Summary of the method: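 Reporter transcript induction, read by capillary electrophoresis of 6-FAM-labelled RT-PCR products, reflects activity of a transfected THRa1-Gal4 fusion in HepG2 liver cells. Cells were dosed for 24 h; activity was fitted in the positive direction against DMSO.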
# [3] = target: human Retinoid X Receptor beta (RXRb), RXRB (gene 6257) (UniProt P28702); test: ATG_RXRb_TRANS: Attagene TRANS-FACTORIAL HepG2 Assay for human Retinoid X Receptor beta (RXRb) (AID 2283013)
# human Retinoid X Receptor beta (RXRb), RXRB (gene 6257), sequence (P28702 whole entry, looked up, the tested form may be a part): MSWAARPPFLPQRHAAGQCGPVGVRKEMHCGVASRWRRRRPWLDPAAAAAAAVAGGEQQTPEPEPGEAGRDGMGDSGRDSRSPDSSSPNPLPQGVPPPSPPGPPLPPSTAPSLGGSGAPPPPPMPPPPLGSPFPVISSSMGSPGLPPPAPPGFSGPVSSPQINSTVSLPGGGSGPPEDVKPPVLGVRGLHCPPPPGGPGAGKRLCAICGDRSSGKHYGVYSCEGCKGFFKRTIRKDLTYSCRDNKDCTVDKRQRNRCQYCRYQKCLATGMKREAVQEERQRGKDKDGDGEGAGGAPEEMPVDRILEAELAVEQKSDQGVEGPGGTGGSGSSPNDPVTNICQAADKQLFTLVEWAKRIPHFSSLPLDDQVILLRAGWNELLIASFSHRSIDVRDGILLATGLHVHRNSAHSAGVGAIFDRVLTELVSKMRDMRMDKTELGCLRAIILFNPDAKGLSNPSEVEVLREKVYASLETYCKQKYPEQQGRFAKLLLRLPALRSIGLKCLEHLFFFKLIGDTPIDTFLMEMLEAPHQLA
# Summary of the method: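 HepG2 cells transiently transfected with multiplexed reporter units driven by GAL4-UAS and exogenous chimeric NR-Gal4 proteins; treated 24 h. Reporter mRNA measured by RT-PCR, 6-FAM labelling and capillary electrophoresis; gain-of-signal fitted versus DMSO baseline.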
# [4] = target: Retinoic acid receptor RXR-alpha (Homo sapiens) (UniProt P19793); test: ATG_RXRa_TRANS: Attagene TRANS-FACTORIAL HepG2 Assay for human Retinoid X Receptor alpha (RXRa) (AID 2283012)
# Retinoic acid receptor RXR-alpha (Homo sapiens), sequence (P19793 whole entry, looked up, the tested form may be a part): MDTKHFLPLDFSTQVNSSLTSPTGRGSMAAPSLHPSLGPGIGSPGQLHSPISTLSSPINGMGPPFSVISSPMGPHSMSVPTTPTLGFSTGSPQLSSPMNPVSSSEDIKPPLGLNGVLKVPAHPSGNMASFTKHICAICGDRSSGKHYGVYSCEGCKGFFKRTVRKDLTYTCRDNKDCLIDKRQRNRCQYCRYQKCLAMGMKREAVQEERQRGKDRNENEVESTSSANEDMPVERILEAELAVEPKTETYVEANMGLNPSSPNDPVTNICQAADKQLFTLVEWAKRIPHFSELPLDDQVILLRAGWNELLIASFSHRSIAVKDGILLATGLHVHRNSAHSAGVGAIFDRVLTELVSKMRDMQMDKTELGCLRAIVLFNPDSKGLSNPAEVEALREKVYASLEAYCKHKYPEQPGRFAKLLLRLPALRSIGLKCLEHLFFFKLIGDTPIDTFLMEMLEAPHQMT
# Summary of the method: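 HepG2 cells transiently transfected with multiplexed GAL4-UAS reporter units and chimeric NR-GAL4 fusions, dosed 24 h. Reporter mRNA measured by RT-PCR, FAM labelling, HpaI digestion and capillary electrophoresis; gain-of-signal fitted relative to DMSO baseline.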
# [5] = read-out: E-selectin (Homo sapiens) (UniProt P16581); test: BSK_3C_Eselectin: BioMAP Diversity Plus: 3C Assay for Eselectin Biomarker Activity (AID 2283015; active = hit-call score of the fitted dose curve at least 0.9, where 1 is the maximum; inactive = score below 0.9;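 for outcome: cell surface E-selectin protein quantified by ELISA 24 h after dosing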); details: primary human endothelial cells (HUVEC); actives raise or lower the signal
# Summary of the method: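 ELISA read-out of E-selectin on endothelial monolayers after 24 h chemical treatment. Human umbilical vein primary cells served as the system, with DMSO defining baseline activity for bidirectional fitting.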
# [6] = read-out: Interleukin-1 alpha (IL1a), IL1A (gene 3552); test: BSK_BE3C_IL1a: BioMAP Diversity Plus: BE3C Assay for Interleukin-1 alpha (IL1a) Biomarker Activity (AID 2283016; active = hit-call score of the fitted dose curve at least 0.9, where 1 is the maximum; inactive = score below 0.9); details: primary human bronchial epithelial cells; actives raise or lower the signal
# Summary of the method: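 Human primary bronchial epithelial cells (BE3C system) were dosed with compound and IL-1a measured by ELISA 24 h later. Activity was fitted bidirectionally against DMSO baseline; cytotoxicity was tracked in parallel cultures by SRB total-protein staining.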
# [7] = read-out: Monocyte Chemoattractant Protein-1 (MCP1), CCL2 (gene 6347); test: BSK_3C_MCP1: BioMAP Diversity Plus: 3C Assay for Monocyte Chemoattractant Protein-1 (MCP1) Biomarker Activity (AID 2283017; active = hit-call score of the fitted dose curve at least 0.9, where 1 is the maximum; inactive = score below 0.9); details: primary human endothelial cells (HUVEC); actives raise or lower the signal
# Summary of the method: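 ELISA read-out of MCP-1 from human umbilical vein endothelial cell cultures harvested 24 h post-dosing. Gain or loss of signal was fitted relative to DMSO.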
# [8] = read-out: Human Leukocyte Antigen - DR isotype (HLADR), HLA-DRA (gene 3122); test: BSK_3C_HLADR: BioMAP Diversity Plus: 3C Assay for Human Leukocyte Antigen - DR isotype (HLADR) Biomarker Activity (AID 2283019; active = hit-call score of the fitted dose curve at least 0.9, where 1 is the maximum; inactive = score below 0.9;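 for outcome: ELISA of cell-surface HLA-DR on HUVEC 24 h after dosing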); details: primary human endothelial cells (HUVEC); actives raise or lower the signal
# Summary of the method: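 ELISA readout of surface HLA-DR on human umbilical vein endothelium, taken 24 h after chemical treatment. Gain- and loss-of-signal were both fitted relative to DMSO.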
# [9] = read-out: Monocyte Chemoattractant Protein-1 (MCP1), CCL2 (gene 6347); test: BSK_4H_MCP1: BioMAP Diversity Plus: 4H Assay for Monocyte Chemoattractant Protein-1 (MCP1) Biomarker Activity (AID 2283018; active = hit-call score of the fitted dose curve at least 0.9, where 1 is the maximum; inactive = score below 0.9); details: primary human endothelial cells (HUVEC); actives raise or lower the signal
# Summary of the method: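 Human umbilical vein endothelial cells (4H system) dosed with chemical; MCP-1 measured by ELISA 24 h after dosing. Bidirectional curve fitting against DMSO negative control as baseline; parallel SRB total-protein staining tracks overt cytotoxicity.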
# E-selectin (Homo sapiens), sequence (P16581 whole entry, looked up): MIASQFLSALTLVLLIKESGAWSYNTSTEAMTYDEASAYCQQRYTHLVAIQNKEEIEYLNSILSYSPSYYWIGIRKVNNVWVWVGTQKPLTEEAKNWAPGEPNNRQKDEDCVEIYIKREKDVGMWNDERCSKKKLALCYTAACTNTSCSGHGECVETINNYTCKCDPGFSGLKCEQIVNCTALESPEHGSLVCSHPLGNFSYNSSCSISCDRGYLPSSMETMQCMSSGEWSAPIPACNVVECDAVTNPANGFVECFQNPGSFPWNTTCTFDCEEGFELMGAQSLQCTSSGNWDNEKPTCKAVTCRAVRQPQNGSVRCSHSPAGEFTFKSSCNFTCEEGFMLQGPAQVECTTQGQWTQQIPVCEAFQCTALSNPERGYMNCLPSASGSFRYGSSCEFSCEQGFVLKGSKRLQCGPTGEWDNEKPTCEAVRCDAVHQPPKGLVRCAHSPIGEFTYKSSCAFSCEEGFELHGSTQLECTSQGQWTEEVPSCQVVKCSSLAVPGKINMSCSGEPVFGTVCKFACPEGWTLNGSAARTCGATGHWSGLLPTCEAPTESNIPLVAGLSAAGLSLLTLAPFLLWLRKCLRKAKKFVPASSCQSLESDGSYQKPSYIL
smiles,measurement,setting,value
COC(=O)c1ccccc1C,outcome,[1],inactive
same,outcome,[2],inactive
O=C(OCCc1ccccc1)c1ccccc1,outcome,[1],inactive
same,outcome,[3],inactive
Cc1cc(C)n(CO)n1,outcome,[1],inactive
same,outcome,[3],inactive
CC(C)c1cc(C(C)C)cc(C(C)C)c1,AC50,[4],6.06 µM (active)
same,AC50,[3],0.399 µM (active)
[Cl][Sc]([Cl])[Cl],outcome,[1],inactive
same,outcome,[2],inactive
N#Cc1ccc(C(c2ccc(C#N)cc2)n2cncn2)cc1,outcome,[4],inactive
same,outcome,[3],inactive
CCCCC(CC)COS(=O)(=O)O (stereo not drawn),outcome,[1],inactive
same,outcome,[2],inactive
CCOC(=O)c1ccccc1C,outcome,[1],inactive
same,outcome,[2],inactive
CC(C)c1ccc(O)c(C(C)C)c1,AC50,[4],54.6 µM (active)
same,AC50,[3],9.23 µM (active)
C=Cc1cccc(C)c1,outcome,[1],inactive
same,outcome,[3],inactive
same,outcome,[2],inactive
CC1(C)CCC[C@]2(C)[C@H]3CC(=O)O[C@]3(C)CC[C@@H]12,outcome,[4],inactive
same,outcome,[3],inactive
O=C1CCCN1C1CCCCC1,outcome,[1],inactive
same,outcome,[3],inactive
Cc1c[nH]c(=O)[nH]c1=O,outcome,[4],inactive
same,outcome,[3],inactive
same,outcome,[2],inactive
CC1CCC(C(C)(C)S)C(=O)C1 (stereo not drawn),outcome,[4],inactive
same,outcome,[3],inactive
same,outcome,[2],inactive
COc1ccc(C(=O)c2ccccc2)c(O)c1,outcome,[4],inactive
same,AC50,[3],28.7 µM (active)
same,outcome,[5],inactive
same,outcome,[6],inactive
same,AC50,[7],185 nM (active)
same,AC50,[8],27.8 µM (active)
O=C(O)/C=C/c1ccccc1,outcome,[4],inactive
same,AC50,[3],121 µM (active)
same,outcome,[2],inactive
CCCCCCCC(=O)OCC,outcome,[4],inactive
same,outcome,[3],inactive
C=CC(C)(O)CC/C=C(\C)CC (stereo not drawn),outcome,[4],inactive
same,outcome,[3],inactive
Cn1ccnc1,outcome,[4],inactive
same,outcome,[3],inactive
same,outcome,[2],inactive
CCCCCCCCCC(C)=O,outcome,[4],inactive
same,outcome,[3],inactive
same,outcome,[2],inactive
c1ccc(-c2nc3ccccc3[nH]2)cc1,outcome,[4],inactive
same,outcome,[3],inactive
same,outcome,[2],inactive
O=C(Nc1ccccc1)c1cc(Cl)ccc1O,outcome,[4],inactive
same,outcome,[3],inactive
same,outcome,[2],inactive
c1ccc(Nc2cccc3ccccc23)cc1,AC50,[4],43.4 µM (active)
same,AC50,[3],11.9 µM (active)
same,outcome,[2],inactive
same,AC50,[5],31.5 µM (active) and 31.6 µM (active)
same,AC50,[6],23.8 µM (active) and 28.6 µM (active)
same,AC50,[7],33.1 µM (active) and 33.6 µM (active)
same,AC50,[9],26.1 µM (active) and 21.6 µM (active)
same,AC50,[8],38.7 µM (active) and 29.6 µM (active)
CC(Cl)COP(=O)(OCC(C)Cl)OCC(C)Cl (stereo not drawn),outcome,[4],inactive
same,outcome,[3],inactive
same,outcome,[2],inactive
same,outcome,[5],inactive
same,outcome,[6],inactive
same,outcome,[8],inactive
CCCCC(C=O)CC (stereo not drawn),outcome,[4],inactive
same,outcome,[3],inactive
CC(=O)OCCc1ccccc1,outcome,[4],inactive
same,outcome,[3],inactive
same,outcome,[2],inactive
C=CCCCCCCCCO,outcome,[4],inactive
same,outcome,[3],inactive
same,outcome,[2],inactive
